Only a selection was taken, and hits are over-represented in it overall.
KDM5B inhibitor – KDM5B demethylase inhibition; KDM5B demethylase, FDH-coupled NADH fluorescence (FDH is formaldehyde dehydrogenase); Potency, µM (titrated, usually from 57.7 µM), most hits filed as inhibitors; actives 2.6% (n = 220,000); active = well fitted inhibition curve with a large enough effect; note: nearly all actives have a fitted effect of over 70% in size
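Compound dilutions met 200 nM (final) KDM5BΔAP for 10 min at room temperature before substrate addition. The substrate mix held 12.5 µM H3K4me3 with cofactors 25 µM α-ketoglutarate and 50 µM Fe²⁺. NADH signal gain over 30 min defined activity.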
Large screens that a line does not name were inactive.

O=C(CCC1CCCN(S(=O)(=O)c2cccc(F)c2)C1)N1CCc2ccccc2C1 (centres undefined)	none
O=C(NCCN1CCCCC1)c1ccc(-c2ccc(N3CCSCC3)nc2)cc1	KDM5B inhibitor 28.2µM
Cc1noc(C)c1-c1cc2c(cc(C)n2C)c(-c2ccccc2)n1	none
Cc1ccc(-n2c(C3CCN(C(=O)c4ccc5cc[nH]c5c4)CC3)n[nH]c2=O)cc1	none
Cc1ccc(C2=NC3(CCN(C(=O)c4ccc(F)c(Cl)c4)CC3)ON2)cc1	none
COc1ccc2[nH]c3c(c2c1)CCNC31CCN(C(=O)c2cccnc2)CC1	none
Cc1c(C(=O)NCCSc2ccc(Cl)cc2)oc2c1C(=O)CCC2	none
CCOc1ccc(/C=N/OCc2c(Cl)cccc2Cl)cc1OC	none
O=C(NC1CCCCCCC1)c1ccc(Br)cc1	none
Cc1ccc2nc(-c3ccccc3Cl)cc(C(=O)NC3CC3)c2c1	none
C=CCNC(=O)C(NC(=O)c1cccc(OC)c1)C1CCN(C(=O)c2ccc(F)cc2)CC1 (centres undefined)	none
CN1CCN(c2ccc(NC(=O)c3cccc(F)c3)nc2)CC1	none
COc1ccc(CCc2nc3nccc(-c4ccco4)n3n2)cc1OC	none
CNC(=S)N/N=C(/C)c1ccc([N+](=O)[O-])cc1	none
O=C(c1ccc2c(c1)OCO2)N1CCn2c(nnc2C2CCCNC2)C1 (centres undefined)	none
NC(=O)c1cccc(CN2CCC3(CC2)Cc2ccccc2N(C(=O)c2ccc(Cl)cc2)C3)c1	none
CCn1cc(-c2ccc(C)cc2)cc1C(=O)NC(C)c1ccccn1 (centres undefined)	none
Cc1ccc2c(c1)-c1onc(C(=O)Nc3cc(-c4cccc(F)c4)no3)c1CO2	none
COc1cccc([C@@H]2CN(C(=O)c3n[nH]c4c3CCCC4)C[C@H]2C(=O)O)c1	none
Cc1ccc(CN2CC(C(=O)N3CCc4c(nc5cc(-c6ccccc6)[nH]n5c4=O)C3)CC2=O)cc1 (centres undefined)	KDM5B inhibitor 22.4µM
C/C(=N/NC(=O)c1ccc(C)cc1)C(C)(C)C	none
O=C(Nc1ccc(Cl)c(C(F)(F)F)c1)c1ccc2ccccc2c1	none
COc1ccc(-c2ccc3c(c2)C(=O)N2C[C@@H](NS(=O)(=O)c4ccc(F)cc4)C[C@H]2C(=O)N3)c(OC)c1	KDM5B inhibitor 35.5µM
C/C=C/C(=O)OCc1nc2c(c(=O)[nH]c(=O)n2CCCC)n1C	none
COc1cccc(C(=O)COC(=O)c2cc3c(s2)-c2ccccc2OC3)c1	none
O=C(CCCOC(=O)c1cc(Cl)ccc1Cl)c1ccc(Br)cc1	none
O=c1cc(-c2ccccc2)sc2nnc(-c3ccccc3F)n12	none
COc1ccc(CCNC(=O)c2nn(Cc3ccccc3)c(=O)c3ccccc23)cc1	none
Cc1nn(-c2ccc(F)cc2)c(C)c1CNC(=O)C1NCCc2[nH]cnc21 (centres undefined)	KDM5B inhibitor 13µM
COCCOc1ccnc(-c2noc([C@@H]3CCCN3Cc3ccc(C(=O)O)cc3)n2)c1	none
Cc1c(Cl)ccc2c(C(=O)NC3CCCCC3)cc(-c3ccccc3)nc12	none
CSCC(=O)N[C@H]1CCN2C(=O)c3cc(-c4cccs4)ccc3NC(=O)[C@H]12	KDM5B inhibitor 35µM
O=C(c1cc2c(s1)CCC(C(=O)N1CCN(C3CCCC3)CC1)C2)N1CCCCCC1 (centres undefined)	none
Cn1cc(-c2cnc(Nc3ccc(F)c(Cl)c3)c3c2CCO3)cn1	KDM5B inhibitor 32µM
CNC(=O)c1cccc(-c2cnc3[nH]cc(CC(=O)Nc4cccc(F)c4)c3c2)c1	none
CCOC(=O)c1oc2cc(O)ccc2c(=O)c1-c1ccc(Br)cc1	none
CCOc1ccccc1C(=O)NCc1nnc2cc(-c3nc(C(C)C)no3)ccn12	KDM5B inhibitor 14µM
O=C(c1nc(-c2ccc(Cl)nc2)c2ccccn12)N1CCOCC1	KDM5B inhibitor 14µM
COc1ccc(C2=NOC3(CCN(Cc4ccc(F)cc4)C3)C2)cc1 (centres undefined)	none
COC(=O)c1cc(N2CCOCC2)ccc1NC(=O)c1cccc(C#N)c1	none
CCn1nnc2cc(C(=O)Nc3nc(-c4ccc5c(c4)CC(=O)N5)cs3)ccc21	none
O=C(Nc1cc(F)cc(F)c1)c1cnc(-c2ccc(F)cc2)nc1-c1ccncc1	none
COc1ncccc1-c1cnc2[nH]cc(CC(=O)NC(C)C)c2c1	KDM5B inhibitor 32µM
COC(=O)c1sc(NC(=O)COc2ccc(C)cc2C)nc1C	none
O=C(O)CSCc1ccsc1	none
O=C(Nc1ccc(C23CC4CC(CC(C4)C2)C3)cc1)c1ccc(Cl)cc1Cl	none
COc1ccccc1CC(C#N)C(=O)Nc1cc(C)cc(C)c1 (centres undefined)	none
CC(=O)c1c(C)[nH]c(C(=O)C(C)OC(=O)c2cc(F)cc(F)c2)c1C (centres undefined)	none
O=C(Cn1c(=O)oc2ccccc21)N1CCC2(CC1)NCCc1c2[nH]c2ccccc12	none
COCC1CN(C2CCC2)CC12CCN(C(=O)CCC1CCCC1)CC2 (centres undefined)	none
Cn1ccnc1CN(C1CC1)S(=O)(=O)c1cc(Cl)ccc1Cl	none
NC(=O)COc1ccc(C2CC(=O)Nc3n[nH]c(Nc4ccccc4)c32)cc1 (centres undefined)	none
Cc1ccc(C(=O)Nc2c(-c3ccccc3)nc3ccccn23)cc1	none
CSCC(=O)N[C@H]1CCN2C(=O)c3ccc(Cl)cc3NC(=O)[C@H]12	none
O=C(Cc1ccc(F)cc1)NCCc1c[nH]c2ccccc12	none
CC(C)CC(=O)Nc1ccc(-c2nc3cc(Cl)ccc3o2)cc1	none
O=C(NCCc1ccc(Cl)cc1)c1nc(-c2ccc(Cl)cc2Cl)c2ccccn12	KDM5B inhibitor 79µM
COc1ccccc1-c1cnc(NC(=O)c2cnccn2)c2c1CCO2	KDM5B inhibitor 35µM
CSc1ccc(C2CC(=O)Nc3c2cnn3-c2nc3ccccc3s2)cc1 (centres undefined)	none
